# Laboratory results reported in PubChem BioAssay AID588763 (NMMLSC, 2011).
# Results with a measured potency or affinity are listed apart. Calls of active or inactive are those of the source. No rule for the calls is given here.
# Target: Beta-2 adrenergic receptor (Homo sapiens) (UniProt P07550)
# Assay: beta2AR agonists driving receptor internalization, dose response, cell-based, FAP fluorogen, flow cytometry, cherry pick 1 (AID 588763)
# Conditions: AM2.2-beta2AR cells, 90 min; series mostly up to 33 µM; activation (receptor internalization): at the top concentration
# Beta-2 adrenergic receptor (Homo sapiens), sequence (P07550 whole entry, looked up): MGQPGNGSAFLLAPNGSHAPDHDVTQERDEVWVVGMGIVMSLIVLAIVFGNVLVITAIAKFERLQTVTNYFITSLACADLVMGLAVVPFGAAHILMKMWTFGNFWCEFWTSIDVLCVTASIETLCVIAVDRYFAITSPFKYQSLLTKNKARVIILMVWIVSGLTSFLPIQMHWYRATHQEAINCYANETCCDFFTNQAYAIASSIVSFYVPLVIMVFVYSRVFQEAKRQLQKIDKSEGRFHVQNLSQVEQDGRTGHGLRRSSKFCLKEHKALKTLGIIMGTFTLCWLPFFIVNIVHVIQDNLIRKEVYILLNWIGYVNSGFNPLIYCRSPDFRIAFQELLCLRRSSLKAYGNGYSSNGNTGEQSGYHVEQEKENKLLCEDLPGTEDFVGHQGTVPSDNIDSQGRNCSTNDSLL
SMILES,activation (receptor internalization),outcome
O=C(NC1CCc2ccccc21)c1cc(COc2cncc(Cl)c2)on1 (stereo not drawn),3.55% (inactive),–
COc1ccc(Cn2nc(-c3ccccc3)c(N3CCCCC3)cc2=O)cc1,16.6% (inactive),–
Cc1cccc(C)c1NC(=O)Cn1nnc(-c2ccc(N3CCOCC3)cc2)n1,-4.76% (inactive),–
COc1ccc(NC(=O)Cn2nnc(-c3ccccc3NC(=O)C3CC3)n2)cc1,-26.4% (inactive),–
CC(=O)Nc1ccc(CN2CCC(Oc3ccc(C(=O)N4CCCC4)cc3)CC2)cc1,-1.14% (inactive),–
CCN(CC)CCNc1ncnc2c1sc1nc(N3CCCC3)c3c(c12)CC(C)(C)OC3,69.5% (inactive),–
O=C(COc1ccc(S(=O)(=O)N2CCOCC2)cc1)Nc1ccc(Br)cc1,-5.92% (inactive),–
CSc1ccc(CCNC(=O)C2CCN(c3nnc(-n4cccc4)s3)CC2)cc1,88.6% (inactive),–
COc1cccc(-c2ccc(NC(=O)C3CCCN(Cc4cnn(C(C)C)c4)C3)cc2)c1 (stereo not drawn),28.5% (inactive),–
CC(NC(=O)c1cc(COc2ccc3ncccc3c2)on1)c1ccc(F)cc1 (stereo not drawn),27.1% (inactive),–
O=C(CSc1ccc(Cl)cc1)Nc1ccccc1N1CCN(C(=O)c2ccccc2)CC1,80.9% (inactive),–
COc1ccc(OC)c(S(=O)(=O)N(C)CC(=O)N2CCN(c3ccc(F)cc3)CC2)c1,–,inactive
CC(=O)c1ccc(NC(=O)c2ccc3c(Cl)c4c(nc3c2)CCCC4)cc1,94.8% (inactive),–
CCOc1cc(-c2nc3ccccn3c2NCC2CCCO2)ccc1O (stereo not drawn),-11.8% (inactive),–
CCC(NC(=O)c1cc(COc2cncc(Cl)c2)on1)c1ccc(C)cc1 (stereo not drawn),-14.4% (inactive),–
COc1ccccc1N1CCN(C(=O)CN(C)S(=O)(=O)c2ccc(C)cc2)CC1,50.6% (inactive),–
O=C(Nc1ccc(NC(=O)c2ccccc2F)cc1)c1cccs1,-0.287% (inactive),–

SMILES,activation (receptor internalization),outcome
Cc1cc(S(=O)(=O)N2CCOCC2)ccc1OCC(=O)Nc1ccccc1C(F)(F)F,4.85% (inactive),–
O=C(Nc1ccc2nc(-c3cccs3)c(-c3cccs3)nc2c1)N1CCOCC1,20.4% (inactive),–
Cc1cccc(CN2CCC(Oc3ccc(C(=O)N4CCCCC4)cc3)CC2)c1,13.5% (inactive),–
O=C(COc1ccc(S(=O)(=O)N2CCOCC2)cc1)Nc1ccccc1F,-2.76% (inactive),–
CCCC(=O)N1CCN(c2ccc(NC(=O)c3ccc([N+](=O)[O-])o3)cc2Cl)CC1,31% (inactive),–
COc1ccc(N2CCN(C(=O)CN(C)S(=O)(=O)c3cc(C)ccc3OC)CC2)cc1,-4.19% (inactive),–
COc1ccc(C(=O)Nc2nc3cc4c(cc3s2)OCCO4)c(OC)c1,61.6% (inactive),–
CCOc1ccc(NC(=O)COc2ccc(S(=O)(=O)N3CCCC3)cc2)cc1,-10.2% (inactive),–
COC(=O)[C@@H](NC(=O)c1cc(COc2cncc(Cl)c2)on1)c1ccccc1,2.04% (inactive),–
CC(NCCc1ccc(O)cc1)C(O)c1ccc(O)cc1 (stereo not drawn),-3.89% (inactive),–
CCN(CC)S(=O)(=O)c1cc(C(=O)Nc2cc(Cl)ccc2N2CCN(C)CC2)ccc1Cl,24.4% (inactive),–
Cn1nnnc1Sc1ncnc2scc(-c3cc4ccccc4o3)c12,106% (inactive),–
COc1ccc(NC(=O)Cn2nnc(-c3ccc(CN4CCOCC4)cc3)n2)c(OC)c1,-14.8% (inactive),–
COc1ccc(CCNCC(O)c2ccccc2)cc1 (stereo not drawn),-0.216% (inactive),–
CCOC(=O)C1CCN(C(=O)COC(=O)c2ccccc2C(=O)c2ccc(Cl)cc2)CC1,27.5% (inactive),–
O=C(COc1ccc(S(=O)(=O)N2CCCCC2)cc1)Nc1ccccc1F,-6.13% (inactive),–
